This passage reports INHIBITION results from ChEMBL document CHEMBL4513216, “Probing the Open Global Health Chemical Diversity Library for Multistage-Active Starting Points for Next-Generation Antimalarials” (ACS Infect Dis, 2020).

Screen size: about 68,000 compounds; about 2,700 (4%) showed an effect of 50% or more. Many of the other results were omitted from the sample, so strong results are more common in it than they were.

For this assay, the system named is Plasmodium berghei. Put plainly: Screen against P. berghei liver stage (PbLuc), transformed with Luciferase, at 2uM. Conditions: tested at 2 uM. The class given is functional, HepG2.
As for `Cc1cc(-c2nc(-c3ccccn3)nn2C2CCN(C)CC2)nc(C)n1`, the INHIBITION came out at 14.19%.

As for `CN(C1CCN(C(=O)NCCc2ccc(F)cc2F)CC1)S(C)(=O)=O`, the INHIBITION was 8.56%.

Regarding `Cc1cnc(NC2CCN(CC(=O)Nc3ccccc3)CC2)nc1C`, the INHIBITION was 76.82%.

Take `CN1C[C@H](O)[C@]2(CCN(Cc3ccc(F)c(F)c3)C2)S1(=O)=O`: the INHIBITION is 6.4%.

As for `O=C(NC1CC1)c1cnc(-c2noc3cc(N4CCCCC4)ccc23)s1`, the INHIBITION is 18.11%.

Take `C1CC(N2Cc3nnn(CC4CC4)c3C(COCC3CC3)C2)C1` (centres undefined): the INHIBITION came to 10.71%.

For `CN(C)C(=O)C1(CCCc2ccncc2)CCCN1` (centres undefined), the INHIBITION is given as 54.82%.

In the case of `CN(CC(=O)NCc1ccccn1)C1CCCN(c2cccnn2)C1` (centres undefined), the INHIBITION worked out at -117.12%.

Regarding `O=C(N1CCCC1)N1CCN(CC2CC2)c2ncccc2C1`, the INHIBITION amounted to -3.08%.

Regarding `COc1ccccc1CCc1nc(CC2CCN(C)CC2)no1`, the INHIBITION came to 34.46%.

With `Cn1ncc2c1CCCC2NCc1cccc(C(F)(F)F)c1` (centres undefined), the INHIBITION worked out at 13.24%.

Turning to `Cc1nc(C)n(CC2CCCCN2CCC(=O)Nc2cc(C)on2)n1` (centres undefined), the INHIBITION was found to be -14.71%.

On to `COc1ccccc1C(NC(=O)CN(C)C(C)C)c1noc(C)n1` (centres undefined), for which the INHIBITION is recorded as 1.8%.

On to `CS(=O)(=O)c1cc(Cl)cnc1C1CCN(C(=O)C2CCOCC2)CC1`, for which the INHIBITION was found to be -33.32%.

On to `CN(C)C(=O)N1CCC2(CCCN(Cc3cnn(C)c3)C2)C1` (centres undefined), for which the INHIBITION was 40.67%.

Regarding `CC(C)NC(=O)N1CCCCCC1C1CCN(c2ncccn2)CC1` (centres undefined), the INHIBITION is 36.28%.

Consider `CCN1CCCC1CNCc1cc2cc3c(cc2[nH]c1=O)OCCO3` (centres undefined), for which the INHIBITION is listed as 16.87%.

Consider `O=C(c1ccc2[nH]ccc2c1)N1CC[C@@H]2CN(CC3CC3)CCO[C@@H]2C1`, for which the INHIBITION came out at 12.83%.

Consider `CCCc1n[nH]c(C2CN(CCS(=O)(=O)CC)CCO2)n1` (centres undefined), for which the INHIBITION is given as -5.7%.

`CN(c1ccc(CNC(=O)c2ccc(O)nc2)cc1)C1CCCCC1`: the INHIBITION worked out at 51.76%.

With `Cc1cnn(CC2CCCN2Cc2nc3ccccc3n2C)c1` (centres undefined), the INHIBITION is reported as 9.9%.

`CNC(=O)Cn1nc(C(C)C)c2cnn(C(C)(C)C)c2c1=O`: the INHIBITION is on record as -30.6%.

For the compound `CCC(=O)Nc1cccc(OCC(=O)N(C)Cc2nc(C)c[nH]2)c1`, the INHIBITION is 53.13%.

For the compound `CNc1cccc(C2CCCN(C(=O)c3cccnc3)C2)n1` (centres undefined), the INHIBITION is recorded as -23.48%.

In the case of `N#Cc1cccnc1N1CCCN(C(=O)CCc2cccs2)CC1`, the INHIBITION amounted to 10.1%.

On to `CSCCC(NC(N)=O)C(=O)NCc1ccc(-n2cccn2)cc1` (centres undefined), for which the INHIBITION is given as 50.42%.

Consider `O=C(Cn1cc(C(=O)O)ccc1=O)Nc1ccc(F)cc1Cl`, for which the INHIBITION turned out to be -5.95%.

For the compound `COc1cccc(-n2nnc(C(=O)N3CCCC3)c2C)c1`, the INHIBITION is on record as -32.49%.

With `Cc1ccccc1C(=O)Nc1cnn(CC(=O)NC2CCCC2)c1`, the INHIBITION is reported as -24.24%.
